HCV inh = inhibitors of hepatitis C virus infection. Huh7.5.1 HCVcc-Cre infection, luciferase reporter, 44 h. Potency, µM (highest dose often 41.8 µM), hits mostly inhibitors. 340,000 tested, 3.4% active
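Seed cells (1,000/well) for 4 h; treat with compound and infect with HCVcc-Cre, moi about 0.5. Incubate 44 h, then detect luciferase activity.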
Shiga toxin inh = inhibitors of Shiga toxin in Vero cells. Vero cells, Shiga toxin protein synthesis inhibition reporter. inhibition, % at 38.7 µM. 290,000 tested, 9.2% active; in the data active = inhibition mostly above about 28%, no sharp cut-off; inactive = mostly below about 43%
Pf growth 96h = P. falciparum growth inhibition at 96 hour, primary screen for plastid delayed-death inhibitors; P. falciparum luciferase reporter growth, 96 h; Potency, µM (highest dose often 28.7 µM), most hits filed as inhibitors; 320,000 tested, 6.9% active; AID 504834
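Two-generation exposure (96 h) targets delayed-death phenotype. Reporter parasites carrying integrated firefly luciferase, in red cells at 2% hematocrit and 0.05% parasitemia final, kept at 37 C, 5% CO2; luminescence loss indicates inhibition.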
AMA1 RON2 block = AMA1-RON2 (P. falciparum) interaction inhibition. 360,000 tested, 0.2% active. AID 720542. Potency, µM (top dose mostly 58.2 µM), usual class: inhibitors. AlphaScreen AMA1-biotinylated RON2 peptide binding; also: nearly all actives have a fitted effect of over 45% in size
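AMA1 (3D7) with his tag at 25 nM final met compounds first, then biotinylated RON2 peptide at 25 nM; detection used donor plus acceptor beads, 10 µg/mL apiece, read by AlphaScreen after 30 min at room temperature.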
Pf growth 48h = inhibits P. falciparum growth in the first generation, 48 h. P. falciparum luciferase growth in erythrocytes, 48 h. Potency, µM (series often up to 28.7 µM), usual class: inhibitors. 310,000 tested, 5.9% active
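Firefly luciferase activity from engineered P. falciparum reports growth; inhibitors lower the luminescent signal. Cultures contained 2% hematocrit erythrocytes at 0.1% final parasitemia.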
Cycloheximide cs = counter-screen hit for Shiga toxin inhibitors, cycloheximide; cell reporter, cycloheximide protein synthesis inhibition counterscreen; max response, %; 300,000 tested, 12% active; in the data active = max response mostly above about 13%, no sharp cut-off; inactive = mostly below about 14%; also: read at 38.3 µM for the half of the compounds with a filed dose
Large screens that a line does not name were inactive. Compounds with a hit are over-represented: about 21% of the library has one in this group of screens. Unless noted, calls follow the shape of the dose curve; as a rule, active = well fitted curve in the direction sought with a large enough effect; inconclusive = small, poorly fitted or top-dose-only effect, or another doubt; inactive = no such curve, though single readings can be large; an effect the other way counts as inactive or inconclusive.

c1ccc(CNC2CN3CCC2CC3)cc1 (configuration not stated)	none (no result: Shiga toxin inh, Pf growth 96h, Pf growth 48h, Cycloheximide cs)
O=C(Nc1ccc(Cl)c(S(=O)(=O)N2CCCCC2)c1)c1ccco1	Pf growth 96h inconclusive, Pf growth 48h inconclusive (no result: Shiga toxin inh, Cycloheximide cs)
Cc1ccc(NC(=O)c2ccc(OC(=S)N3CCOCC3)cc2)cc1	HCV inh inconclusive
CCCOC(=O)c1cccc(Nc2nc(-c3cccnc3)nc3ccccc23)c1	HCV inh inconclusive, Pf growth 48h 9.28µM
CCN(CC)C(=O)c1ccc(COc2ccccc2Cl)o1	Pf growth 96h inconclusive, Cycloheximide cs 21
O=C(NC1CCCCC1)c1cc(-c2cccc(Cl)c2)on1	Shiga toxin inh 39, Pf growth 96h inconclusive, Cycloheximide cs 27
O=C(Nc1ccc(C(=O)N2CCOCC2)cc1)c1cccc(Br)c1	Pf growth 96h inconclusive, AMA1 RON2 block inconclusive, Cycloheximide cs 29.7
COc1ccc(C2=NN(C(N)=S)C(c3ccco3)C2)cc1 (configuration not stated)	Cycloheximide cs 20
Cc1cc(NC(=O)c2ccc(C#N)cc2)on1	Cycloheximide cs 11
O=c1c2ncn([C@@H]3O[C@@H]4COP(=O)(O)O[C@H]4[C@H]3O)c2nc2[nH]c(-c3ccccc3)cn12	none (no result: HCV inh, Pf growth 96h, AMA1 RON2 block, Pf growth 48h)
O=C(Cc1ccccc1)Nc1ccc(NC(=O)c2ccco2)cc1Cl	Pf growth 96h 9.3µM
Cc1ccc(C)c(N/C=C(\C#N)c2nc3ccccc3o2)c1	none (no result: Shiga toxin inh, Pf growth 96h, Pf growth 48h, Cycloheximide cs)
COc1ccc(C(=O)N(Cc2ccco2)Cc2cc3cc(C)ccc3[nH]c2=O)cc1OC	HCV inh inconclusive (no result: Shiga toxin inh, Pf growth 96h, Pf growth 48h, Cycloheximide cs)
Oc1ccc(C(=C(Cl)Cl)c2ccc(O)cc2)cc1	Pf growth 96h 2.3µM, Pf growth 48h 2.9µM (no result: HCV inh, AMA1 RON2 block)
CSc1ccc(/C=C2/C(C)=C(CC(=O)O)c3cc(F)ccc32)cc1	none (no result: HCV inh, Pf growth 96h, AMA1 RON2 block, Pf growth 48h)
NC(=O)CSc1ncc(-c2ccccc2)[nH]1	Shiga toxin inh 79, Pf growth 96h inconclusive, Cycloheximide cs 14
CCOC(=O)C1CCCN(C(=O)c2cc(S(=O)(=O)N(C)C)ccc2N2CCCC2)C1 (configuration not stated)	Pf growth 96h inconclusive (no result: Shiga toxin inh, Cycloheximide cs)
COc1cc2c(cc1OC)C(C)N(CC(=O)Nc1ccc(S(=O)(=O)N3CCCC3)cc1)CC2 (configuration not stated)	HCV inh inconclusive, Pf growth 96h inconclusive, Pf growth 48h 11.7µM
N/C(=N\OC(=O)c1ccccc1Cl)c1ccccc1	HCV inh inconclusive, Shiga toxin inh 70, Cycloheximide cs 35
COc1ccc(S(=O)(=O)Nc2c(C)cccc2C)cc1-n1cnnn1	none
COc1ccc(C(=O)c2c3ccccc3[n+]([O-])n2Cc2ccc(C(N)=O)cc2)cc1	Pf growth 96h 6.6µM, Pf growth 48h inconclusive (no result: Shiga toxin inh, Cycloheximide cs)
CCCN=CC1=C(O)CC(c2ccccc2)CC1=O (configuration not stated)	none
N#Cc1ccccc1NC(=O)COc1ccccc1C(=O)Nc1ccccc1	none (no result: Shiga toxin inh, Pf growth 96h, Pf growth 48h, Cycloheximide cs)
Cc1ccc(CNC(=O)c2ccccc2N)cc1	none (no result: HCV inh)
COC(=O)c1ccc(C23CC4(C2)[C@H](CN(Cc2ccc(-c5ccccc5)cc2)[C@@H]4c2ccccc2)C3c2ccc(Cl)nc2)cc1 (some centres not stated)	Pf growth 96h inconclusive, Pf growth 48h 11.7µM
CC(C)C[C@H](NC(=O)C1CCN(S(=O)(=O)c2ccccc2)CC1)C(=O)NCc1ccncc1	none
COc1ccccc1NC(=O)c1ccc(COc2ccccc2Br)o1	HCV inh inconclusive, Pf growth 96h inconclusive
Cc1cc[n+](-c2ccccc2)c2ccccc12	HCV inh inconclusive, Pf growth 96h 1.7µM, Pf growth 48h 12µM
COc1ccccc1N=Nc1nc(-c2ccccc2)c(-c2ccccc2)[nH]1	HCV inh 11µM, Pf growth 96h 2.3µM, AMA1 RON2 block 35µM, Cycloheximide cs 12
S=C(Nc1ccccn1)Nc1ccccc1Cl	HCV inh inconclusive, Shiga toxin inh 72, Cycloheximide cs 35
COCCNc1ncnc2c1ncn2[C@H]1CN(Cc2ccco2)C[C@@H](CO)O1	none (no result: HCV inh, Shiga toxin inh, Pf growth 96h, Pf growth 48h, Cycloheximide cs)
Cc1ccc2c(c1)N(C(=O)c1ccco1)C(C)(C)c1ssc(=S)c1-2	Pf growth 96h 5.2µM, AMA1 RON2 block 12µM (no result: Pf growth 48h)
O=C(Nc1ccc(Cl)cc1)N1CC=CCC1	Shiga toxin inh 109, Cycloheximide cs 84
N/C(=N\OC(=O)c1ccc(F)cc1)c1ccccc1	Shiga toxin inh 150.4, Pf growth 96h 10.4µM, Cycloheximide cs 58.8
Cc1cc(=O)oc2cc(OCC(=O)c3ccccc3)ccc12	Pf growth 96h 6.6µM, Cycloheximide cs 17
CCOC(=O)c1nnn(-c2nc(OC)nc(N3CCCCC3)n2)c1-c1ccccc1	Pf growth 96h inconclusive, Pf growth 48h inconclusive (no result: HCV inh, AMA1 RON2 block)
O=C(NN=C1CCCC1)c1ccccc1OCc1ccc(Cl)cc1	Pf growth 96h inconclusive
Cc1n(CC(O)COCc2ccccc2)c2ccccc2[n+]1C (configuration not stated)	Pf growth 96h 3.3µM, Pf growth 48h 9.3µM
COc1ccc(NC(=O)Nc2nc3ccccc3s2)cc1	Shiga toxin inh 114, Pf growth 96h inconclusive, Cycloheximide cs 44
Cc1cc(NC(=O)c2ccccc2F)on1	Shiga toxin inh 67, Cycloheximide cs 42
O=C(CN1C(=O)C(=O)N(C2CCCC2)C1=O)Nc1ccc([N+](=O)[O-])cc1	none (no result: Shiga toxin inh, Cycloheximide cs)
O=C1CC(c2ccccc2)CC(O)=C1C=NCc1ccncc1 (configuration not stated)	Pf growth 96h 12µM
COc1cccc(COc2ccc3c(C)cc(=O)oc3c2)c1	Shiga toxin inh 79, Cycloheximide cs 31
CCCCn1c(=O)c(C(=O)NCc2ccco2)c(O)c2ccccc21	HCV inh 14µM, Pf growth 48h inconclusive
CNC(=O)c1c(NC(=O)c2ccc3ncsc3c2)sc(C)c1C	Pf growth 48h inconclusive (no result: Shiga toxin inh, Cycloheximide cs)
NCCCn1c(C(=O)c2cc(Cl)c(N)c(Cl)c2)c2ccccc2[n+]1[O-]	HCV inh inconclusive, Pf growth 96h inconclusive, Pf growth 48h inconclusive (no result: Shiga toxin inh, Cycloheximide cs)
O=C(N/N=C/c1cccc(O)c1)c1cc(-c2ccc3c(c2)OCO3)n[nH]1	Cycloheximide cs 10
CCc1ccc(OCCCC(=O)NCc2ccco2)cc1	Pf growth 48h inconclusive
CC(=O)NC1=NN(C(C)=O)C(C)(c2cccnc2)S1 (configuration not stated)	none
COc1ccc(C2c3c4c(n(C)c3CCN2C)CCN(C)C4c2ccc(OC)cc2)cc1 (configuration not stated)	HCV inh 13µM, Pf growth 48h inconclusive (no result: Pf growth 96h)
CC(C)c1ccccc1-n1c(SCC(=O)N2CCN(c3ccccc3)CC2)nnc1-c1cccnc1	Pf growth 96h 8.3µM, Pf growth 48h inconclusive
Cc1cc(NC(=O)Nc2ccccc2)n(C(C)(C)C)n1	none (no result: Pf growth 48h)
